Screens deposited in PubChem BioAssay by National Center for Advancing Translational Sciences (NCATS).
NPC1 prom act: activators of NPC1 promoter | 2.4% of 320,000 active | AID 485313 | Potency, µM (series often up to 9.22 µM), for inactives: at the highest dose activation, usual class: activators | Huh7 NPC1 promoter luciferase reporter, 24 h; also: % of control where 0% means no effect; nearly all actives have a fitted effect of over 60% in size
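Stable NPC1-promoter luciferase Huh7 line; cpd (DMSO) 24 h, 37 °C, 5% CO2; Amplite luciferase reagent 10 min RT; luminescence readout. qHTS format.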
ELG1 genotox: inducers of genotoxicity in HEK293T ELG1-luciferase cells | HEK293T ELG1-luciferase reporter, luminescence, 16 h | Potency, µM (titrated, usually from 46 µM), for inactives: at the highest dose activity change, positive = activation, hits mostly activators | 1.3% of 330,000 active | AID 504466; also: % of control where 0% means no effect; nearly all actives have a fitted effect of over 60% in size
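Genotoxicity was scored as increased ELG1-luciferase reporter signal, measured by ONE-Glo luminescence (30 min, room temperature). Compound or vehicle exposure of the HEK293T reporter cells lasted 16 hr at 37°C.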
Rab9 promoter act: activates the Rab9 promoter; Potency, µM (titrated, usually from 9.22 µM), for the others: top-dose activation, negative = inhibition, hits mostly activators; AID 485297; Huh7 Rab9 promoter-luciferase reporter, luminescence, 24 h; 2.8% of 320,000 active; also: % of control where 0% means no effect; nearly all actives have a fitted effect of over 60% in size
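Cells were plated at 1500 per well in reduced-serum medium with 10% FBS and left 2 h. Compound in DMSO was then added for 24 h at 37 °C. Reporter signal was read by luminescence after 10 min with luciferase detection reagent.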
FLuc modulator: inhibits or activates purified firefly luciferase, miR-21 counter-screen. P08659. purified FLuc, Km substrates, luminescence inhibition. Potency, µM (series often up to 57.5 µM), for the others: at the highest dose activity change, negative = inhibition, most hits filed as inhibitors. 6.9% of 360,000 active. AID 588342;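 also: plate controls were vehicle for no effect and reference inhibitor for full effect; nearly all actives have a fitted effect of over 55% in size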
Target sequence (P08659 whole entry, looked up): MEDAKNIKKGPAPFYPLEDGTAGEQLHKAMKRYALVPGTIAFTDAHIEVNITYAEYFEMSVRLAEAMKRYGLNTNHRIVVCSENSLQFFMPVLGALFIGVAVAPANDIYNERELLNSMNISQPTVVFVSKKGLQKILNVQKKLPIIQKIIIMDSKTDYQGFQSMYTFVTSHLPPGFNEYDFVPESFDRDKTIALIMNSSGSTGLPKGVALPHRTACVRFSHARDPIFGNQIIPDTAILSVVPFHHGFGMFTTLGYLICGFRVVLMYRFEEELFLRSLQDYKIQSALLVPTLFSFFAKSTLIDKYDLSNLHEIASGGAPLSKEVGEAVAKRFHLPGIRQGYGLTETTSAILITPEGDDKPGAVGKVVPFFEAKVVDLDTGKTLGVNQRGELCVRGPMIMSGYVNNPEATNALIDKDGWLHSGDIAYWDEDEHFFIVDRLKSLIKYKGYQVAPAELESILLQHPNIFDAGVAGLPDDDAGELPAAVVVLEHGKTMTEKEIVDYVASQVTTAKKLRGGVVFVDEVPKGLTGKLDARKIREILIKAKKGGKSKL
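Biochemical qHTS of compounds, final roughly 60 µM downward over six points, against 10 nM purified firefly luciferase using Km concentrations of substrates (10 uM D-luciferin, 10 uM ATP) in Tris acetate pH 7.5 buffer; luminescence output.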
SMN2 splice enh: enhancers of SMN2 splice variant expression; HEK293 SMN2-luciferase splicing reporter, luminescence, 30-36 h; 2.8% of 210,000 active; Potency, µM (top dose mostly 46.1 µM), for inactives: top-dose activity change, positive = activation, most hits filed as activators; AID 1458; also: % of control where 0% means no effect; nearly all actives have a fitted effect of over 55% in size
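HEK293 cells carry an SMN2 minigene-luciferase reporter in which exon 7 inclusion puts luciferase in frame. Cells were seeded at 2000 cells/well, attached for 10-12 hours, then exposed to compounds for 30-36 hours at 37C before ONE-Glo luminescence.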
* hit, by the source's call; ! = not active in a repeat. Sampled rows, rich in hits. Any-hit rate of the full collection: about 7.5%. Calls follow the shape of the dose curve; as a rule, active = well fitted curve in the direction sought with a large enough effect; inconclusive = small, poorly fitted or top-dose-only effect, or another doubt; inactive = no such curve, though single readings can be large; an effect the other way counts as inactive or inconclusive. Potency is read from the fitted curve at half-maximal effect.

How did CC(=O)Nc1ccc(NC(=O)c2cccc(-c3cc4ccccc4oc3=O)c2)cc1 do in these assays?
NPC1 prom act: inconclusive; ELG1 genotox: 10%; Rab9 promoter act: 3.2µM*; FLuc modulator: inconclusive; SMN2 splice enh: 10µM*

How did C/C(=N\Nc1ccccn1)c1ccc(N2CCOCC2)cc1 do in these assays?
NPC1 prom act: inconclusive; ELG1 genotox: inconclusive; Rab9 promoter act: 2.2µM*; FLuc modulator: 13µM*; SMN2 splice enh: 14µM*

What do the screens show for `CCOC(=O)C1CCN(C(=O)COC(=O)/C=C/c2ccccc2)CC1`?
ELG1 genotox: -2%

What do the screens show for `O=C(N/N=C/c1cccc([N+](=O)[O-])c1)c1c[nH]c2ccccc12`?
NPC1 prom act: 2.2µM*; ELG1 genotox: 12%; Rab9 promoter act: inconclusive; FLuc modulator: 17µM*

Results for O=C(CN1C(=O)NC2(CCCC2)C1=O)NCCC1=CCCCC1 ?
NPC1 prom act: 6%; ELG1 genotox: 6%; Rab9 promoter act: 11%; FLuc modulator: 2%; SMN2 splice enh: 11%

What do the screens show for `Clc1cccc(-c2nc3ccccn3c2Nc2ccc3c(c2)OCCO3)c1`?
FLuc modulator: inconclusive; SMN2 splice enh: -19%

What do the screens show for `O=C(NCc1nc(-c2ccccc2)no1)c1ccco1`?
FLuc modulator: -8%; SMN2 splice enh: 2%

Results for COc1cc(N=c2ssnc2Cl)cc(OC)c1OC ?
NPC1 prom act: -4%; ELG1 genotox: -8%; Rab9 promoter act: 1%; FLuc modulator: 15µM*; SMN2 splice enh: -4%

Results for CCOc1nc(-c2ccc(C)cc2)ccc1-c1noc(-c2cccnc2)n1 ?
NPC1 prom act: 0%; ELG1 genotox: 1%; Rab9 promoter act: -2%; FLuc modulator: 1%

How did Fc1ccc(CSc2nnc(-c3cccs3)o2)cc1 do in these assays?
NPC1 prom act: -2%; ELG1 genotox: inconclusive; Rab9 promoter act: inconclusive; FLuc modulator: inconclusive; SMN2 splice enh: inconclusive

How did O=C(O)c1cnc(-c2ccccc2)nc1Oc1ccccc1 do in these assays?
NPC1 prom act: -4%; ELG1 genotox: -2%; Rab9 promoter act: -1%; FLuc modulator: inconclusive; SMN2 splice enh: 6%

How did COc1ccc(NS(=O)(=O)c2cccc(C(=O)O)c2)cc1S(=O)(=O)N1CCOCC1 do in these assays?
ELG1 genotox: 0%

What do the screens show for `c1ccc(SCc2nc3ccccc3[nH]2)nc1`?
NPC1 prom act: inconclusive; ELG1 genotox: inconclusive; Rab9 promoter act: inconclusive; FLuc modulator: 21µM*; SMN2 splice enh: 6%

Results for Cc1ncsc1C(=O)Nc1nc2c(s1)CCCC2 ?
NPC1 prom act: 2.5µM*; ELG1 genotox: inconclusive; Rab9 promoter act: 1µM*; FLuc modulator: 7.6µM*; SMN2 splice enh: 11µM*

What do the screens show for `Fc1ccc(CSc2ccc(-c3cccs3)nn2)cc1`?
NPC1 prom act: inconclusive; ELG1 genotox: inconclusive; Rab9 promoter act: inconclusive; FLuc modulator: inconclusive; SMN2 splice enh: 5µM*

Results for CC(C)(C)n1cnc2cc(NC(=O)c3ccco3)ccc21 ?
NPC1 prom act: 0.28µM*; ELG1 genotox: inconclusive; Rab9 promoter act: 0.71µM*; FLuc modulator: 9.5µM*

How did Cc1ccc(N/N=C(\C#N)C(N)=S)cc1C do in these assays?
NPC1 prom act: 5%; ELG1 genotox: -5%; Rab9 promoter act: 1%; FLuc modulator: inconclusive; SMN2 splice enh: -2%

How did NC(=O)C1CCN(C(=S)c2ccc(-c3ccc(Br)cc3)o2)CC1 do in these assays?
NPC1 prom act: inconclusive; ELG1 genotox: 10µM*!; Rab9 promoter act: inconclusive; FLuc modulator: inconclusive; SMN2 splice enh: 8.9µM*
